A selection: hits, their analogues and other compounds. The true share with any hit is near 7.5%.
FLuc modulator: counter-screen for miR-21 project: firefly luciferase inhibitors or activators. 360,000 tested, 6.9% active. purified FLuc, Km substrates, luminescence inhibition. P08659. Potency, µM (highest dose often 57.5 µM), inactives show top-dose activity change, negative = inhibition, hits mostly inhibitors. AID 588342;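 note: plate controls were vehicle for no effect and reference inhibitor for full effect; nearly all actives have a fitted effect of over 55% in size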
Target sequence (P08659 whole entry, looked up): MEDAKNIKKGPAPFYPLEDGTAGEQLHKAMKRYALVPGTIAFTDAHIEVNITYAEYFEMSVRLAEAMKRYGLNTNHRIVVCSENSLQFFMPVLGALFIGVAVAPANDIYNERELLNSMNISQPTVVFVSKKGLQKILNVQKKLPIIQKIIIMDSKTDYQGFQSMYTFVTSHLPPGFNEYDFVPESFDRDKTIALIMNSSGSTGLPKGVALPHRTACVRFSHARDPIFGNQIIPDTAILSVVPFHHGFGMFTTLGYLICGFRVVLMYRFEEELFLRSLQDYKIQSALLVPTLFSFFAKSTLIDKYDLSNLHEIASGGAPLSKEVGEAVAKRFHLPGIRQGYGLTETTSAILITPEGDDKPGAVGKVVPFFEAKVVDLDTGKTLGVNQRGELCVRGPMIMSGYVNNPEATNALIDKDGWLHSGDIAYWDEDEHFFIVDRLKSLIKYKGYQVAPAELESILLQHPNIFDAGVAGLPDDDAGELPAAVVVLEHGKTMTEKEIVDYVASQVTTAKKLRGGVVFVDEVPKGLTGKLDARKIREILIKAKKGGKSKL
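Purified P. pyralis luciferase, 10 nM final, with Km-level 10 uM D-luciferin and 10 uM ATP in 50 mM Tris acetate pH 7.5, 10 mM Mg acetate, 0.01% Tween-20, 0.05% BSA; 6-point qHTS titration about 60 µM downward; luminescence read.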
Luc counter: counter-screen: inhibitors of Kinase-Glo firefly luciferase; Q27757; Kinase-Glo luciferase, ATP luminescence, 8 min; Potency, µM (doses to about 38.3 µM), for the others: at the highest dose activity change, negative = inhibition, hits mostly inhibitors; 200,000 tested, 0.28% active; note: % is set by controls: 0 for no effect and ±100 for the full control effect; nearly all actives have a fitted effect of over 60% in size
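Kinase-Glo luciferase light output from ATP and luciferin was measured with 10 uM ATP, within the enzyme's linear range. Buffer: 50 mM imidazole pH 7.2, 50 mM KCl, 7 mM MgCl2, 0.01% Tween 20, 0.05% BSA; luminescence read after 8 min at ambient temperature.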
ELG1 genotoxic: genotoxicity induction in ELG1-luciferase HEK293T cells; HEK293T ELG1-luciferase reporter, luminescence, 16 h; Potency, µM (highest dose often 46 µM), for the others: top-dose activity change, positive = activation, most hits filed as activators; 330,000 tested, 1.3% active; note: % of control where 0% means no effect; nearly all actives have a fitted effect of over 60% in size
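After overnight (16 hr) compound treatment at 37 °C, ELG1-luciferase HEK293T cells were lysed with ONE-Glo; luminescence quantified 30 min later at room temperature.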
SMN2 splice up: SMN2 splice variant enhancement | AID 1458 | HEK293 SMN2-luciferase splicing reporter, luminescence, 30-36 h | 210,000 tested, 2.8% active | Potency, µM (highest dose often 46.1 µM), inactives show top-dose activity change, positive = activation, most hits filed as activators; note: % of control where 0% means no effect; nearly all actives have a fitted effect of over 55% in size
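HEK293 cells carry an SMN2 minigene-luciferase reporter in which exon 7 inclusion puts luciferase in frame. Cells were seeded at 2000 cells/well, attached for 10-12 hours, then exposed to compounds for 30-36 hours at 37C before ONE-Glo luminescence.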
Rab9 prom act: Rab9 promoter activation; 320,000 tested, 2.8% active; Huh7 Rab9 promoter-luciferase reporter, luminescence, 24 h; Potency, µM (titrated, usually from 9.22 µM), for inactives: top-dose activation, negative = inhibition, actives largely listed as activators; note: % of control where 0% means no effect; nearly all actives have a fitted effect of over 60% in size
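Luminescence read-out: Huh7 cells stably expressing Rab9-luciferase, treated 24 h with compound at 37 °C, then lysed with luciferase reagent for 10 min at ambient before reading.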
NPC1 promoter act: activators of NPC1 promoter; 320,000 tested, 2.4% active; Huh7 NPC1 promoter luciferase reporter, 24 h; Potency, µM (series often up to 9.22 µM), for inactives: at the highest dose activation, hits mostly activators; note: % of control where 0% means no effect; nearly all actives have a fitted effect of over 60% in size
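Luminescence read-out of NPC1 promoter-driven luciferase in stably transfected Huh7 cells; compounds delivered in DMSO and left 24 h at 37C, 5% CO2, qHTS titration format.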
Starred values were filed as active, the others as inactive; ? = inconclusive; . = not tested or not shown; [ ] = another dose, or the depositor's remark. Calls come from the whole dose curve; as a rule, active = well fitted curve in the direction sought with a large enough effect; inconclusive = small, poorly fitted or top-dose-only effect, or another doubt; inactive = no such curve, though single readings can be large; an effect the other way counts as inactive or inconclusive. Potency is the fitted concentration of half-maximal effect.

SMILES | FLuc modulator | Luc counter | ELG1 genotoxic | SMN2 splice up | Rab9 prom act | NPC1 promoter act
COc1cccc(-c2nc(Cn3c(=O)cc(C)c4c(C)nn(-c5ccccc5)c43)c(C)o2)c1OC | -2.2% | . | . | . | . | .
CCN(CCS(=O)(=O)c1ccc(Br)cc1)Cc1nc2ccccc2c(=O)[nH]1 | . | . | -5.8% | . | . | .
Cn1cc(S(=O)(=O)N2CCCCC2)cc1C(=O)Nc1ccc(OC(F)(F)F)cc1 | -0.3% | . | . | . | . | .
COc1cccc(/C=C/C(=O)c2ccc[nH]2)c1 | 2.13µM* | -13.0% | 3.66µM* | ? | 3.16µM* | 3.16µM*
COc1ccc(CNC(=O)Cn2c(SCC(=O)Nc3ccc(C)c(C)c3)nc3ccccc32)cc1 | -9.1% | . | . | . | . | .
Cc1ccc(-c2nc3ccccc3n2C)o1 | 5.36µM* | 7.94µM* | 2.91µM* | 11.2µM* | 1.12µM* | 1.58µM*
Nc1nonc1C(=O)NCCNCc1cccc(Cl)c1Cl | 1.9% | . | . | -7.9% | . | .
O=C(Nc1nnc(-c2ccccc2F)s1)C1CCCO1 (stereo unspecified) | 15.1µM* | -5.0% | ? | 5.01µM* | 2.51µM* | 3.55µM*
O=C(Nc1ccccn1)c1ccc(COc2ccccc2Cl)o1 | 16.9µM* | -4.3% | ? | 14.5% | 25.8% | 0.1%
C/C(=N\NC(=O)c1cc2c(s1)CCC(C)C2)c1ccc[nH]1 (stereo unspecified) | 0.757µM* | . | ? | . | 1.58µM* | 1.78µM*
CC(C)(C)OC(=O)N1CCC(c2cc(=O)n3[nH]c(-c4ccc(Cl)cc4)cc3n2)CC1 | -6.4% | -3.7% | -11.9% | -13.6% | 5.5% | 0.5%
Cc1ccc(N2CC(NC(=O)c3ccc(S(=O)(=O)N4CCOCC4)cc3)CC2=O)cc1C (stereo unspecified) | -0.5% | . | . | . | . | .
Cc1cc(C)n2nc(SCC(=O)Nc3cc(Cl)ccc3C)nc2n1 | -7.4% | . | . | 1.2% | . | .
Cc1ccc(OCCn2nnc3sc4c(c3c2=O)CCC(C(C)(C)C)C4)cc1 (stereo unspecified) | -7.2% | . | . | -5.8% | . | .
Brc1cc(Br)c2nc(-c3cccs3)ccc2c1 | 9.53µM* | -5.7% | 11.2µM* | 11.2µM* | ? | 1.0%
COc1ccc2nc(-c3ccccc3)cc(OC)c2c1 | 12µM* | -4.3% | ? | ? | 20.4% | 17.9%
CCC(=NCc1ccccc1)c1c(C(F)(F)F)[nH]n(-c2nc3ccccc3s2)c1=O | 12µM* | -0.7% | ? | -1.7% | 2.9% | 19.8%
CC(=O)c1c(C)[nH]c(C(=O)OCC(=O)Nc2nnc(-c3ccccc3)o2)c1C | 21.3µM* | . | -1.9% | . | -6.8% | -3.4%
N#C/C(=C\c1ccc(-c2ccccc2)o1)C(=O)Nn1cnnc1 | 19µM* | -1.7% | 1.3% | -1.9% | -1.4% | -1.4%
CCOc1ccc(NC(=O)C2CCCN(c3ccc(Sc4ccc(C)cc4)nn3)C2)cc1 (stereo unspecified) | 5.0% | . | . | -16.0% | . | .
O=C(Nc1ccccc1Cl)c1cc(=O)c2ccccc2o1 | 15.1µM* | . | ? | . | ? | 3.55µM*
COc1ccc(C(=O)OCc2cc(=O)n3c(C)csc3n2)cc1F | ? | . | ? | . | 2.24µM* | 3.98µM*
N#Cc1nc(-c2cccc3ccccc23)oc1NCC1CCCO1 (stereo unspecified) | 12µM* | . | ? | . | 25.1% | 7.3%
CCCCn1c(=NC(=O)C(C)(C)Oc2ccc(Cl)cc2)c(C(=O)OCC)cc2c(=O)n3ccccc3nc21 | 3.2% | . | . | 9.4% | . | .
COCCCNC(=O)CN(c1ccc(F)cc1)S(=O)(=O)c1ccc2c(c1)OCCO2 | 2.5% | . | 3.1% | . | -0.9% | 0.5%
SMILES | FLuc modulator | Luc counter | ELG1 genotoxic | SMN2 splice up | Rab9 prom act | NPC1 promoter act
CSC(=S)N/N=C(\C)c1ccccc1 | 21.3µM* | -0.4% | ? | -5.3% | 12.4% | 1.2%
COc1ccc(CCNCc2ccc3c(c2)n(C)c(=O)n3C)cc1OC | -5.7% | . | . | . | . | .
O=C(c1cccc(COc2ccc(Cl)cc2Cl)c1)N1CCN(c2ccccn2)CC1 | 4.78µM* | 0.4% | . | 3.98µM* | . | .
COc1ccc(NC(=O)c2ocnc2C)cc1OC | -14.9% | -15.9% | -0.4% | 13.8% | 5.4% | 1.4%
COc1ccc(-n2c(Cc3ccccc3)nnc2SCc2nc(-c3cccs3)no2)cc1 | -17.5% | . | . | 1.7% | . | .
CN(C)c1ccc(C(CNS(=O)(=O)c2ccc(Cl)cc2)N2CCCC2)cc1 (stereo unspecified) | -5.4% | . | . | . | . | .
COc1ccccc1C(=O)Nc1nnc(-c2ccco2)s1 | 2.69µM* | 1.7% | 1.64µM* | 11.2µM* | ? | 0.3%
O=C(CCCN1C(=O)/C(=C\c2ccccc2)SC1=S)Nc1cccc(C(=O)O)c1 | ? | . | -0.4% | . | 3.4% | 2.1%
N/C(=N\OC(=O)c1ccc(Cl)cc1Cl)c1cccnc1 | 1.2µM* | -11.6% | 2.59µM* | . | 1.58µM* | 1.41µM*
Cc1ccc(NC(=O)CSc2nc3n[nH]c(C)c3c(=N)n2-c2ccccc2C)cc1C | 2.0% | . | . | . | . | .
Cc1cc(F)ccc1NC(=O)CCS(=O)(=O)c1cc2c(cc1C)NC(=O)CO2 | -13.2% | . | . | . | . | .
Cc1ccc(NC(=O)CCNS(=O)(=O)c2ccc3c(c2)CCCC(=O)N3)cc1 | -6.3% | . | . | . | . | .
Cn1ccc2cc(S(=O)(=O)N3CCCC(C(=O)NCc4ccccc4)C3)ccc21 (stereo unspecified) | 0.9% | . | . | . | . | .
COc1cccc(-c2cc(C(=O)Nc3ccc(F)cc3)[nH]n2)c1 | 1.69µM* | . | . | . | . | .
Cc1c(-c2ccccc2)nnn1-c1ccc(F)cc1F | 21.3µM* | . | ? | . | ? | ?
Nc1nccc(-c2cccs2)n1 | 0.0% | -1.3% | 0.4% | 14.2% | 2.4% | -0.7%
Brc1ccc(Cn2c(-c3ccc(Br)o3)nc3ccccc32)o1 | 19µM* | -0.5% | 4.9% | 18.6% | 10.8% | 13.3%
COc1cccc(NC(=O)CSc2ncc(S(=O)(=O)c3ccccc3)c(=O)[nH]2)c1 | -3.4% | . | -1.3% | . | -5.8% | -1.5%
Cc1nn2c(=O)cc(COC(=O)c3cccc(NC(=O)COc4ccccc4C)c3)nc2s1 | 23.9µM* | . | . | . | . | .
CCOc1ccc2ccccc2c1/C=N/NC(=O)c1ccncc1 | 13.5µM* | . | 9.8% | . | -0.5% | -0.4%
CN(C)C(=O)c1cn(-c2ccccc2)nc1-c1cc2ccccc2o1 | 23.9µM* | 1.4% | -1.1% | -9.2% | -4.2% | -0.6%
Fc1ccccc1/C=N/Nc1nc2ccccc2o1 | 3.01µM* | . | ? | . | 2.24µM* | 2.82µM*
CC1(C)CC2/C(CO)=C/C=C/[C@](C)(O)CC[C@]21O (stereo partly specified) | . | -2.8% | . | -9.6% | . | .

Bioassay records (PubChem BioAssay)
